HSP90 refold inh: HSP90 inhibitors, primary screen, cell lysate, luminescence. Heat shock protein HSP 90 (rabbit reticulocyte lysate; luciferase refolding). Rabbit reticulocyte lysate, luciferase refolding luminescence, 3 h. inhibition, % at 5.6 µM. 290,000 tested, 0.91% active. AID 1789, 2009;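 active means inhibition above the screen-wide mean plus 3 SD, computed separately per campaign, cut at about 16% in these data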;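 further: 0% = DMSO wells and 100% = 60 µM geldanamycin wells; inhibitors lower the luminescence because luciferase stays unfolded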
Mdm2 MdmX PPI: inhibitors of human Mdm2-MdmX association, primary screen, cell-based, luminescence, split luciferase, SaOS-2, uHTS; Protein Mdm4 (Homo sapiens) + E3 ubiquitin-protein ligase Mdm2 (Homo sapiens), …; SaOS-2 split-luciferase Mdm2/MdmX complementation; inhibition, % at 8 µM; 330,000 tested, 3% active; AID 485346, 2010;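 active means inhibition of at least 50% at 8 µM in the primary screen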
Peg3 prom inh: Peg3 promoter-driven luciferase inhibitors, primary screen, cell-based, HeLa, luciferase luminescence. HeLa PEG-Prom luciferase reporter, overnight. inhibition, % at 20 µM. 360,000 tested, 1.7% active. AID 588405, 2011;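 active means inhibition of at least 50% at 20 µM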
CF NFkB inh: inhibitors of PAF-induced NF-kB signaling, primary screen, cell-based, GFP fluorescence, uHTS; KKLEB NF-kB-GFP reporter, GFP fluorescence overnight; inhibition, % at 5 µM; 360,000 tested, 0.86% active; AID 588850, 2011;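 active means at least 50% inhibition at 5 µM, scaled per plate between neutral and stimulator controls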;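 further: PAF is a Pseudomonas aeruginosa culture filtrate used as stimulus; plate controls were PAF-stimulated DMSO wells for no effect and unstimulated DMSO wells for full effect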
KKLEB tox: cytotoxicity in KKLEB CF airway cells, primary screen, cytotoxicity control for CF NF-kB inhibitor project, cell-based, uHTS, fluorescence assay plates; KKLEB CF airway cells viability, ATPlite luminescence, overnight; hits give low values; cells stimulated with P. aeruginosa culture filtrate; activity change (cytotoxicity), % at 5 µM; 360,000 tested, 0.36% active; AID 602141, 2011;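 active means corrected activity change at or below -50% at 5 µM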
LGR2 antag: inhibitors of bursicon-induced LGR2 CRE-luciferase signal, primary screen, cell-based, HEK293, CRE-luciferase reporter, bursicon stimulation; 380,000 tested, 0.35% active; inhibition, % at 9.99 µM; Drosophila bursicon receptor LGR2 (rickets); AID 720647, 2013; bursicon-stimulated, 4 h;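 active means drop in luminescence signal, shown as inhibition above about 50% in the replicate tests, limit read from the data, passing the limit was not always enough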;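 further: agonist challenge used bursicon conditioned medium at about half maximal strength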
Mdm2 MdmX conf: Mdm2-MdmX complex disruptors, retested hits, confirmation, luminescence, single concentration | shares compounds with Mdm2 MdmX PPI | Mdm2-MdmX binding, luminescent assay | inhibition, % at 8 µM | 10,000 tested, 55% active | AID 489028, 2010; in the data active means inhibition above about 40%
FLuc counter: full-length luciferase signal inhibition, confirmation, counter-screen for Mdm2/MdmX interaction inhibitor project, cell-based, single concentration, SaOS-2 | shares compounds with Mdm2 MdmX PPI | SaOS-2 full-length luciferase counterscreen, luminescence | inhibition, % at 8 µM | 6,200 tested, 77% active;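 active means mean inhibition at 8 µM reaching about 37%, which flags the compound as non-specific, limit read from the data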;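 further: p53-null SaOS-2 cells with luciferase driven by a doxycycline-inducible promoter; compound on cells about two nights before reading with doxycycline added after day one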
An asterisk follows results filed as active. A selection: hits, their analogues and other compounds. The true share with any hit is near 3.6%.

For CNC[C@@H]1Oc2ccc(NC(=O)NC3CCCCC3)cc2CC(=O)N([C@@H](C)CO)C[C@@H]1C the results were LGR2 antag 1.6.
For Cc1ccc(-c2nnn(CC(=O)Nc3ccc(S(=O)(=O)N4CCC(C)CC4)cc3)n2)cc1 the results were HSP90 refold inh 1.4, Mdm2 MdmX PPI 51.6*, Peg3 prom inh 62.8*, CF NFkB inh -6.3, KKLEB tox -7.9 and Mdm2 MdmX conf 26.1.
`Cc1ccc(C(=O)c2oc3ccc(Cl)cc3c2NC(=O)CN2CCN(C)CC2)cc1` gave HSP90 refold inh 0.3, Mdm2 MdmX PPI 81.7*, Peg3 prom inh 107.2*, CF NFkB inh 13.0, KKLEB tox -12.4, LGR2 antag -22.1, Mdm2 MdmX conf 34.4 and FLuc counter 68.2*.
For Cc1c(-c2cccc(Cl)c2)nc2ccccc2c1C(=O)OC/C(O)=C(\C#N)c1nc2ccccc2[nH]1 the results were HSP90 refold inh -3.6, Mdm2 MdmX PPI 70.0*, Peg3 prom inh 44.7, CF NFkB inh 31.9, KKLEB tox -38.8, LGR2 antag 41.2 and Mdm2 MdmX conf 11.2.
Cc1nn(-c2ccccc2)c(N2CCCC2)c1/C=N/NC(=O)c1cc(-c2cccnc2)nc2ccccc12 was read as HSP90 refold inh 0.7, Mdm2 MdmX PPI 56.3*, Peg3 prom inh 45.8, CF NFkB inh 22.3, KKLEB tox -6.6, LGR2 antag 30.5 and Mdm2 MdmX conf 21.8.
Screening O=C(/C=C/C(Cl)(Cl)Cl)Nc1ccc(Cl)cc1 returned Peg3 prom inh -9.7, CF NFkB inh 8.9, KKLEB tox -23.9 and LGR2 antag -37.7.
For COc1ccc(OC)c(NC(=O)CSc2nnnn2-c2ccc3c(c2)OCO3)c1 the results were HSP90 refold inh 9.3, Mdm2 MdmX PPI 58.1*, Peg3 prom inh 8.9, CF NFkB inh 23.0, KKLEB tox -11.2, LGR2 antag 16.5 and Mdm2 MdmX conf 29.9.
`O=C1Nc2ccc(Br)cc2/C1=C/C1CC=CCC1` (configuration not stated) gave HSP90 refold inh 3.4, Mdm2 MdmX PPI 36.0, Peg3 prom inh 30.7, CF NFkB inh 16.0, KKLEB tox -10.8 and LGR2 antag 12.3.
`COC(=O)C=CC(=NNc1ccccc1)c1ccccc1` gave Peg3 prom inh 5.0, CF NFkB inh 6.5, KKLEB tox -11.6 and LGR2 antag -8.2.
`O=C(Nc1ccc2oc(-c3ccncc3)nc2c1)c1cccs1` gave HSP90 refold inh -1.2, Mdm2 MdmX PPI -9.0, Peg3 prom inh -92.9, CF NFkB inh -12.3 and KKLEB tox 9.6.
`O=C1NC(Cc2ccc(O)cc2)c2nc3cc(F)c(F)cc3c(=O)n2-c2cc3ccccc3cc21` (configuration not stated) gave Peg3 prom inh 47.2, CF NFkB inh -6.4, KKLEB tox 2.0 and LGR2 antag 26.8.
For O=C(O)c1cc(OCc2ccccc2)cc(OCc2ccccc2)c1 the results were HSP90 refold inh -2.7, Mdm2 MdmX PPI 15.4, Peg3 prom inh 9.0, CF NFkB inh -6.3, KKLEB tox -2.6 and LGR2 antag 11.3.
Screening CCOc1ccc(C(C)=O)cc1COC(=O)CNC(=O)C12CC3CC(CC(C3)C1)C2 returned Mdm2 MdmX PPI 56.8*, Peg3 prom inh -2.5, CF NFkB inh -15.6, KKLEB tox -13.7, LGR2 antag 17.4 and Mdm2 MdmX conf 1.8.
`CCOC(=O)c1c(NC(=O)COc2ccccc2C#N)sc2c1CC(C)(C)NC2(C)C` gave HSP90 refold inh -0.9, Mdm2 MdmX PPI 50.9*, Peg3 prom inh 28.7, CF NFkB inh 12.3, KKLEB tox -21.7, LGR2 antag 19.8 and Mdm2 MdmX conf 15.3.
CCCCNc1c(-c2ccc(OC)c(Sc3ccc(OC)cc3)c2)nc2ccccn12 was read as Mdm2 MdmX PPI 94.5*, Peg3 prom inh 93.3*, CF NFkB inh 21.4, KKLEB tox -6.5, LGR2 antag -15.1, Mdm2 MdmX conf 40.0 and FLuc counter 65.1*.
Cc1nn(-c2ccccc2)c2c1C(c1ccc(O)c(O)c1)N1C(=N2)C(Nc2ccccc2)=Nc2ccccc21 (configuration not stated) was read as HSP90 refold inh -0.8, Mdm2 MdmX PPI 83.2*, Peg3 prom inh 21.4, CF NFkB inh -11.8, KKLEB tox -0.5, Mdm2 MdmX conf 45.2* and FLuc counter 40.3*.
C[C@@H]1CN([C@@H](C)CO)C(=O)Cc2cc(NC(=O)Nc3cccc4ccccc34)ccc2O[C@@H]1CN(C)Cc1ccc(C(F)(F)F)cc1 was read as Mdm2 MdmX PPI 64.8*, Peg3 prom inh 34.7, CF NFkB inh -19.5, KKLEB tox -2.9, LGR2 antag 23.4 and Mdm2 MdmX conf 30.7.
Screening CCOc1ccc(CCNC(=O)Cn2ncn3nc(-c4ccc(OC)cc4)cc3c2=O)cc1 returned HSP90 refold inh -1.3, Mdm2 MdmX PPI 28.2, Peg3 prom inh 0.0, CF NFkB inh -15.3, KKLEB tox -3.4 and LGR2 antag -1.7.
`N#Cc1ccsc1NC(=O)c1cccc([N+](=O)[O-])c1` gave HSP90 refold inh 3.9, Mdm2 MdmX PPI -6.5, Peg3 prom inh -38.5, CF NFkB inh 15.7, KKLEB tox -5.6 and LGR2 antag 5.2.
For O=c1nc(N/N=C/c2ccccn2)cn[nH]1 the results were HSP90 refold inh 0.1, Mdm2 MdmX PPI 11.2, Peg3 prom inh 37.2, CF NFkB inh 12.9, KKLEB tox -2.3 and LGR2 antag 5.4.
Screening CCOC(=O)C(Cc1ccc(NC(=O)/C(=C/c2ccccc2)NC(=O)c2ccccc2)cc1)N1C(=O)c2ccccc2C1=O (configuration not stated) returned HSP90 refold inh -0.3, Mdm2 MdmX PPI 51.8*, Peg3 prom inh 22.8, CF NFkB inh 3.4, KKLEB tox -22.8 and Mdm2 MdmX conf 19.1.
CN1c2ccc(-c3cccc(F)c3)cc2[C@@H]2[C@@H](CCN2C(=O)c2ccc3c(c2)OCO3)[C@@H]1CO was read as LGR2 antag 11.8.
For O=Cc1ccccc1OCCOc1ccccc1C=O the results were HSP90 refold inh 0.5, Mdm2 MdmX PPI 51.4*, Peg3 prom inh -97.0, CF NFkB inh 23.4, KKLEB tox -24.1, LGR2 antag -47.4, Mdm2 MdmX conf 42.9* and FLuc counter 90.7*.

From PubChem
